Laboratory results reported in PubChem BioAssay AID489008 (National Center for Advancing Translational Sciences (NCATS), 2010).
Inconclusive results are not listed. Active and inactive are the calls of the source. Calls follow the shape of the dose curve; as a rule, active = well fitted inhibition curve with a large enough effect; inconclusive = small, poorly fitted or top-dose-only effect; inactive = flat fitted curve, though single readings scatter.

Biological target: Ferritin light chain (Equus caballus) (UniProt P02791)
Sequence (P02791 2-175 limits assumed): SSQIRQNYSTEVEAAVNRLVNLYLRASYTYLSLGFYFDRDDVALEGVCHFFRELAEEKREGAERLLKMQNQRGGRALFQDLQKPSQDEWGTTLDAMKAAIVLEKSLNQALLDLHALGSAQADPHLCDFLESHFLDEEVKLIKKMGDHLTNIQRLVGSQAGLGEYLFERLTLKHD
Assay: Confirmation Assay for Identification of Novel General Anesthetics; also: nearly all actives have a fitted effect of over 40% in size
Details: apoferritin 1-aminoanthracene fluorescence displacement
Outline: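 Competitive displacement of profluorescent 1-aminoanthracene from 10 uM horse-spleen apoferritin in 50% saturated 1-AMA/PBS; 10 min RT, fluorescence Ex 380/Em 535. Normalized to free 1-AMA and complex; four-parameter Hill fit.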
Potency is read from the fitted curve at half-maximal effect.

Potency, active:
Cc1ccc(C2=NN(CC(=O)NCCc3ccccc3)C(=O)CC2)cc1 5.19 µM, Cc1cc(C)n2nc(CC(=O)NC3CCCC(C)C3C)nc2n1 (centres undefined) 15.8 µM, O=C(CSCCO)Nc1ccc(C2CCCCC2)cc1 20 µM, Cc1ccc(NC(=O)N2CCCCCC2)cc1C 6.31 µM, CC1CCCN(C(=O)Cc2cccc3ccccc23)C1 (centres undefined) 31.6 µM, Nc1cc(Cl)ccc1Oc1ccc2ccccc2c1 15.8 µM, CC1CCCN(C(=O)COc2ccc(Nc3ccccc3)cc2)C1 (centres undefined) 25.1 µM, CC(C)CCSc1nc2ccccc2[nH]1 15.8 µM, Nn1cnnc1SCC(=O)Nc1ccc(C2CCCCC2)cc1 7.08 µM, COc1ccccc1CC(=O)Nc1cc(Cl)ccc1O 17.8 µM, COc1cccc(NC(=O)N2CCCCCC2)c1 14.1 µM, O=C1CCCc2ccccc2N1Cc1ccccc1Cl 15.8 µM, Nn1cnc2sc3c(c2c1=O)CCC3 31.6 µM, Cc1ccc(CNc2ccc(CNc3ncn[nH]3)cc2)cc1 20 µM, Cc1cc(C)n(-c2ccc(C(=O)NCc3ccc4c(c3)OCO4)cc2)n1 15.8 µM, Cc1ccc(C2=NN(CC(=O)NCc3cccs3)C(=O)CC2)cc1 7.08 µM, N/C(=N\OC(=O)Cc1ccc(-c2ccccc2)cc1)c1ccncc1 31.6 µM, CCCn1nnc(NC(=O)COc2ccc(C3CCCCC3)cc2)n1 12.6 µM, COc1cc(C(=O)O[C@@H]2CC3CC[C@]2(C)C3(C)C)ccc1O 14.1 µM, Cc1ccc(Cn2cccc(NC(=O)NCc3ccccc3)c2=O)cc1 7.08 µM, O=C(Cc1cccc2ccccc12)N1CCCc2ccccc21 17.8 µM, CC1Cc2ccccc2N1C(=O)CSc1nnnn1C (centres undefined) 28.2 µM, N#CCc1ccc(Oc2ncc(C(F)(F)F)cc2Cl)cc1 17.8 µM, ON1C(c2ccc(Cl)cc2Cl)N(O)[C@H]2CCCC[C@H]21 (some centres undefined) 7.94 µM, O=C1C(Cl)=C(N2CCOCC2)C(=O)N1c1ccccc1Cl 15.8 µM, CN(C)CC(=O)Nc1ccc(Oc2ccc(Cl)cc2)cc1 28.2 µM, CCOC(=O)c1c(C(C)(C)C)oc2ccc(O)cc12 39.8 µM, Cc1ccc(NC(=O)N2CCCCCC2)c(C)c1 15.8 µM, O=C(NC1CCCCCCC1)c1ccc(Br)o1 17.8 µM, C/C(=N\Nc1ccc(F)cc1F)c1cccs1 11.2 µM, O=C(COc1ccc(F)c(Cl)c1)N1CCCCCCC1 35.5 µM, CC1CCCCC1NC(=O)Cn1nc(-c2ccccc2)ccc1=O (centres undefined) 7.08 µM, CC1CCCCN1S(=O)(=O)Cc1ccccc1Cl (centres undefined) 14.1 µM, Cc1cc(N2CC(C(=O)Nc3nccs3)CC2=O)ccc1C(C)C (centres undefined) 14.1 µM, Cc1ccc(-c2ccc(=O)n(CC(=O)NC(C)c3ccccc3)n2)cc1 (centres undefined) 20 µM, Cc1ccc(S(=O)(=O)NCCc2ccccc2)cc1 15.8 µM, CC1(C)CC(=O)c2c(noc2-c2ccccc2)C1 17.8 µM, O=C(Cn1sc2ccccc2c1=O)NC12CC3CC(CC(C3)C1)C2 15.8 µM, Fc1ccccc1CNc1ccc(Cl)cc1 11.2 µM
